# Reference: ChEMBL document CHEMBL1961873, “Compounds: GSK PKIS; Assays: Nanosyn kinase panel” (2012)
# Target: Mitogen-activated protein kinase 9 (Homo sapiens) (UniProt P45984);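 also: reported figure is the mean inhibition of JNK2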
# Conditions: at 1 µM
# Chain of Mitogen-activated protein kinase 9 (Homo sapiens) (P45984 whole entry, looked up): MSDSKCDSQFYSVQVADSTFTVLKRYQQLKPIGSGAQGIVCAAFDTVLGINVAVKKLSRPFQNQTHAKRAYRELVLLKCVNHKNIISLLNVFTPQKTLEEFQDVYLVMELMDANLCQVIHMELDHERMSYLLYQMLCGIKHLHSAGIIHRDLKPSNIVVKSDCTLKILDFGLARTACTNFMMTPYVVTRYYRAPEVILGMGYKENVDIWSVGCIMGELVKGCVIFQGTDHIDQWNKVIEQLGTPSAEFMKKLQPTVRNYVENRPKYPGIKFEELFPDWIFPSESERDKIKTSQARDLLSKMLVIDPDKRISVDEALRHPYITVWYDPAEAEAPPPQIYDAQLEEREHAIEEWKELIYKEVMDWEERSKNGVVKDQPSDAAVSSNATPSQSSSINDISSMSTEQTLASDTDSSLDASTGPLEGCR
row,Compound,inhibition
1,Cc1ccc(C(=O)NC2CC2)cc1-c1ccc2[nH]ncc2c1,-1.51%
2,OCc1ccc(-c2nc(-c3ccccn3)c(-c3ccc4c(c3)OCO4)[nH]2)cc1,5.14%
3,CC(C)c1ccc2c(c1)NC(=O)/C2=N/Nc1ccc(S(N)(=O)=O)cc1,0.34%
4,CN(C)C(=O)O[C@@H]1CN[C@@H](C#Cc2cc3ncnc(Nc4ccc(OCc5cccc(F)c5)c(Cl)c4)c3s2)C1,4.77%
5,COc1cccc(-n2nc(C)c3c(N/N=C(\C)c4ccncc4)ncnc32)c1,2.01%
6,COC(=O)c1ccc2c(c1)C(=Cc1cc(Br)c(O)c(Br)c1)C(=O)N2,11%
7,Oc1cccc(-c2nc(-c3ccccc3)[nH]c2-c2ccncc2)c1,10.7%
8,NS(=O)(=O)c1ccc(N/N=C2\C(=O)Nc3ccc(Cl)cc32)cc1,4.35%
9,COC(=O)Nc1nc2cc(Oc3ccc(NC(=O)Nc4cccc(Br)c4)cc3)ccc2[nH]1,4.83%
10,COC(=O)c1cncc(/C=C/c2c(C)cc(O)cc2C)c1,2.18%
11,COc1cc(/C=N/Nc2ncnc3c2cnn3C(C)C)ccc1O,3.44%
12,CCS(=O)(=O)c1ccc(OC)c(Nc2nccc(N(C)c3ccc4c(C)n[nH]c4c3)n2)c1,2.08%
13,[O-][S+]1CCN(Cc2ccc(-c3ccc4ncnc(Nc5ccc(OCc6ccccc6)c(Cl)c5)c4c3)o2)CC1,2.26%
14,c1ccc(Cc2nc3ccc(Nc4ncnc5ccccc45)cc3[nH]2)cc1,3.95%
15,CCS(=O)(=O)c1ccc(OC)c(Nc2ncc(-c3cccc(OC)c3)o2)c1,6.62%
16,CCn1c(-c2nonc2N)nc2ccc(F)cc21,7.99%
17,CN(C)c1cc2c(Nc3ccc4c(cnn4Cc4ccccc4)c3)ncnc2cn1,2.39%

row,Compound,inhibition
1,COc1cc2ncnc(Nc3ccc4c(cnn4Cc4ccccc4)c3)c2cc1OC,1.98%
2,O=C1Nc2ccc(-c3cccnc3)cc2C1=Cc1cc(Br)c(O)c(Br)c1,3.04%
3,COc1cc2ncnc(Nc3ccc(C)c(O)c3)c2cc1OC,5.02%
4,Cc1ccc2c(-c3ccnc(Nc4ccc5c(c4)OCCO5)n3)c(-c3ccc(C(F)(F)F)cc3)nn2n1,4.2%
5,Cc1ccc2c(-c3ccnc(Nc4cccc(C(F)(F)F)c4)n3)c(-c3ccccc3)nn2n1,82.2%
6,C[C@@H](Oc1cc(-n2cnc3ccc(OC[C@@H](O)CO)cc32)sc1C(N)=O)c1ccccc1Cl,-0.96%
7,CN(C)CCCn1c(-c2nonc2N)nc2cnccc21,4.57%
8,CN(c1ccc(NC(=O)Nc2ccc(OC(F)(F)F)cc2)cc1)c1ccnc(Nc2cccc(S(N)(=O)=O)c2)n1,3.15%
9,O=C1Nc2ccccc2/C1=C/Nc1ccc2[nH]c(=O)[nH]c2c1,12.5%
10,Cc1ccc2c(c1)/C(=N/Nc1ccc(S(N)(=O)=O)cc1)C(=O)N2,1.49%
11,CCCN1CCCC(c2ccc(Nc3nc(Nc4cc(F)ccc4C(N)=O)c4cc[nH]c4n3)c(OC)c2)C1 (stereo not drawn),91.3%
12,Nc1nccc(-c2c(-c3ccc(F)cc3)nn3cc(C(F)(F)F)ccc23)n1,4.47%
13,NS(=O)(=O)c1ccc(-c2cc3ccncc3cc2OCc2ccccc2)cc1,6.21%
14,NC(=O)c1sc(-n2cnc3ccccc32)cc1OCc1ccccc1Br,6%
15,O=S(=O)(CCOCc1ccc(-c2ccc3ncnc(Nc4ccc(OCc5cccc(F)c5)c(Cl)c4)c3c2)o1)c1ccccc1,0.74%
16,Nc1ccc(C#Cc2cncnc2Nc2ccc(OCc3cccc(F)c3)c(Cl)c2)cc1,1.2%
17,ON=C1CCc2cc(-c3nc(C4CCNCC4)[nH]c3-c3ccncc3)ccc21,3.06%

# Target: Mitogen-activated protein kinase 1 (Homo sapiens) (UniProt P28482);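 also: reported figure is an averaged percent inhibition of the kinase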
# Sequence (P28482 whole entry): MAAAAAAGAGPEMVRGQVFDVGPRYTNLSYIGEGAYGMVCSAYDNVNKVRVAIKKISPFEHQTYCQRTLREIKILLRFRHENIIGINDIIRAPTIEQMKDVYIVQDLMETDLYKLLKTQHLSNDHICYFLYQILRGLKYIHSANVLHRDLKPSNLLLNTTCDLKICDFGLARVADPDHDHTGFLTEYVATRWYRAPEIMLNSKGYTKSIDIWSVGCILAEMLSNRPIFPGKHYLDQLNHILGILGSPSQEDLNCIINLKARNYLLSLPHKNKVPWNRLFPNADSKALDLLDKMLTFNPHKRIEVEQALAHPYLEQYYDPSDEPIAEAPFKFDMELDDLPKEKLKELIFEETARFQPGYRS
# Conditions: at 0.1 µM
row,Compound,inhibition
1,Cc1ccc(C(=O)NC2CC2)cc1-c1ccc2[nH]ncc2c1,-3.82%
2,OCc1ccc(-c2nc(-c3ccccn3)c(-c3ccc4c(c3)OCO4)[nH]2)cc1,5.49%
3,CC(C)c1ccc2c(c1)NC(=O)/C2=N/Nc1ccc(S(N)(=O)=O)cc1,2.02%
4,CN(C)C(=O)O[C@@H]1CN[C@@H](C#Cc2cc3ncnc(Nc4ccc(OCc5cccc(F)c5)c(Cl)c4)c3s2)C1,-1.16%
5,COc1cccc(-n2nc(C)c3c(N/N=C(\C)c4ccncc4)ncnc32)c1,2.86%
6,COC(=O)c1ccc2c(c1)C(=Cc1cc(Br)c(O)c(Br)c1)C(=O)N2,3.12%
7,Oc1cccc(-c2nc(-c3ccccc3)[nH]c2-c2ccncc2)c1,5.56%
8,NS(=O)(=O)c1ccc(N/N=C2\C(=O)Nc3ccc(Cl)cc32)cc1,6.29%
9,COC(=O)Nc1nc2cc(Oc3ccc(NC(=O)Nc4cccc(Br)c4)cc3)ccc2[nH]1,2.82%
10,COC(=O)c1cncc(/C=C/c2c(C)cc(O)cc2C)c1,4.28%
11,COc1cc(/C=N/Nc2ncnc3c2cnn3C(C)C)ccc1O,1.48%
12,CCS(=O)(=O)c1ccc(OC)c(Nc2nccc(N(C)c3ccc4c(C)n[nH]c4c3)n2)c1,5.51%
13,[O-][S+]1CCN(Cc2ccc(-c3ccc4ncnc(Nc5ccc(OCc6ccccc6)c(Cl)c5)c4c3)o2)CC1,3.15%
14,c1ccc(Cc2nc3ccc(Nc4ncnc5ccccc45)cc3[nH]2)cc1,3.59%
15,CCS(=O)(=O)c1ccc(OC)c(Nc2ncc(-c3cccc(OC)c3)o2)c1,1.59%
16,CCn1c(-c2nonc2N)nc2ccc(F)cc21,6.8%
17,CN(C)c1cc2c(Nc3ccc4c(cnn4Cc4ccccc4)c3)ncnc2cn1,1.31%

row,Compound,inhibition
1,COc1cc2ncnc(Nc3ccc4c(cnn4Cc4ccccc4)c3)c2cc1OC,2.88%
2,O=C1Nc2ccc(-c3cccnc3)cc2C1=Cc1cc(Br)c(O)c(Br)c1,6.12%
3,COc1cc2ncnc(Nc3ccc(C)c(O)c3)c2cc1OC,5.5%
4,Cc1ccc2c(-c3ccnc(Nc4ccc5c(c4)OCCO5)n3)c(-c3ccc(C(F)(F)F)cc3)nn2n1,1.99%
5,Cc1ccc2c(-c3ccnc(Nc4cccc(C(F)(F)F)c4)n3)c(-c3ccccc3)nn2n1,6.13%
6,C[C@@H](Oc1cc(-n2cnc3ccc(OC[C@@H](O)CO)cc32)sc1C(N)=O)c1ccccc1Cl,-3.13%
7,CN(C)CCCn1c(-c2nonc2N)nc2cnccc21,2.21%
8,CN(c1ccc(NC(=O)Nc2ccc(OC(F)(F)F)cc2)cc1)c1ccnc(Nc2cccc(S(N)(=O)=O)c2)n1,4.33%
9,O=C1Nc2ccccc2/C1=C/Nc1ccc2[nH]c(=O)[nH]c2c1,5.93%
10,Cc1ccc2c(c1)/C(=N/Nc1ccc(S(N)(=O)=O)cc1)C(=O)N2,-0.67%
11,CCCN1CCCC(c2ccc(Nc3nc(Nc4cc(F)ccc4C(N)=O)c4cc[nH]c4n3)c(OC)c2)C1 (stereo not drawn),8.06%
12,Nc1nccc(-c2c(-c3ccc(F)cc3)nn3cc(C(F)(F)F)ccc23)n1,-0.05%
13,NS(=O)(=O)c1ccc(-c2cc3ccncc3cc2OCc2ccccc2)cc1,5.32%
14,NC(=O)c1sc(-n2cnc3ccccc32)cc1OCc1ccccc1Br,3.31%
15,O=S(=O)(CCOCc1ccc(-c2ccc3ncnc(Nc4ccc(OCc5cccc(F)c5)c(Cl)c4)c3c2)o1)c1ccccc1,2.68%
16,Nc1ccc(C#Cc2cncnc2Nc2ccc(OCc3cccc(F)c3)c(Cl)c2)cc1,4.25%
17,ON=C1CCc2cc(-c3nc(C4CCNCC4)[nH]c3-c3ccncc3)ccc21,-1.76%
